According to PubChem BioAssay:

molecular target: Torsin-1A (Homo sapiens) (UniProt O14656); assay: torsin A binders from cell lysate, primary screen, small-molecule microarray, wild-type, 635/667 nm (AID 1149); conditions: COS7 hTOR1A-WT lysate, 635 nm fluorescence, higher = more signal
Sequence (O14656 whole entry, looked up): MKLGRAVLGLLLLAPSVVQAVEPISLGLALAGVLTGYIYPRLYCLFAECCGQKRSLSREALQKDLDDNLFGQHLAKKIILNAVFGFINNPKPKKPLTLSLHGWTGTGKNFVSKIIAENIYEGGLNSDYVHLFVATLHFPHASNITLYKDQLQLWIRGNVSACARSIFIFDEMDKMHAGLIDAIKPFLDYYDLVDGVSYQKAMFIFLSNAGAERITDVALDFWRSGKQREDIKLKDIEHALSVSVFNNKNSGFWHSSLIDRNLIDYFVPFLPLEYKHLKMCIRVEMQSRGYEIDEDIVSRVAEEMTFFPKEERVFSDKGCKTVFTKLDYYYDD

| Compound | composite z-score |
| --- | --- |
| C=CC[C@H](OC(=O)Nc1ccc(SC)cc1)c1ccc(O)c2ccccc12 | 0.557 |
| O=C1O[C@@H](c2ccccc2)[C@@H](c2ccccc2)N2[C@@H](c3ccc(OCCO)cc3)[C@]3(C(=O)Nc4ccc(C#CC5=CCCCC5)cc43)[C@@H](C(=O)NC[C@H](O)c3ccccc3)[C@H]12 | 0.411 |
| O=C1O[C@H](c2ccccc2)[C@H](c2ccccc2)N2[C@H]1[C@@H](C(=O)O)[C@]1(C(=O)Nc3ccc(C#CCCO)cc31)[C@H]2c1ccccc1OCCO | -0.658 |
| CC(C)c1ccc(NN2C(C(O)c3ccc(C#N)cc3)C=CC3C(=O)N(c4ccccc4)C(=O)C32)cc1 (stereo not given) | 0.0628 |
| C[N+](C)(C)CCCC[C@@H]1NC(=O)[C@@H]2C[C@H](C(=O)NCCCCCCN)[C@H](c3cccc(OCCO)c3)N2C1=O | 0.85 |
| CC(C)[Si]1(C(C)C)OCc2cc(C3CC3)nc(-c3ccc(Oc4ccccc4)cc3)c21 | 0.726 |
| COCCOC(=O)N1C(=O)[C@@]2(c3cc(C#CC4(O)CCCCCC4)ccc31)[C@H](c1ccc(O)cc1)N1[C@H](c3ccccc3)[C@H](c3ccccc3)OC(=O)[C@H]1[C@@H]2C(=O)N1CCN(c2ncccn2)CC1 | 0.49 |
| COC(=O)c1c(CC[C@@H](CO)NC(=O)N[C@@H](C)Cn2cc(-c3ccccn3)nn2)oc(C(C)=O)c1C(=O)OC | 0.372 |
| CCOC(=O)[C@@H]1CCCCN1C(=O)C(=O)OC | 0.188 |
| CN(C)c1ccc(C(O)C2C=CC3C(=O)NC(=O)C3N2Nc2ccccn2)cc1 (stereo not given) | 1.05 |
| CC#CCO[Si](C#Cc1ccccc1)(C(C)C)C(C)C | -1.43 |
| CC(=O)N1CC2(CC2)CC1c1ccccc1 (stereo not given) | 0.192 |
| COCCOC(=O)N1C(=O)[C@@]2(c3cc(C#CCC(C(=O)OC)C(=O)OC)ccc31)[C@H](c1ccc(OCCO)cc1)N1[C@H](c3ccccc3)[C@H](c3ccccc3)OC(=O)[C@H]1[C@@H]2C(=O)N1CCc2cc(OC)c(OC)cc2C1 | 0.843 |
| C=CCC(OC(C)=O)[C@@H]1[C@@H](N(Cc2cccc3ccccc23)C(=O)Cc2ccc(F)cc2)c2cc(OCCCO)ccc2N1C(=O)c1ccc2ccccc2c1 (stereo not given in full) | -0.035 |
| CN1C2C=C(CCCO)C(C3C(=O)N(C(N)=O)C(=O)C32)C1C1CC1 (stereo not given) | 0.0337 |
| CCCN1C(=O)[C@]2(Cc3ccccc31)N=C(c1ccc(OCCCO)cc1)O[C@@H]2c1ccccc1 | 0.738 |
| NCCCCCNC(=O)[C@@H]1C[C@@H]2C(=O)N[C@@H](CCCCN)C(=O)N2[C@@H]1c1ccc(O)cc1 | 0.811 |
| Cc1ccc(C(C)CC(O)C2C=CC3C(=O)N(c4ccccc4)C(=O)C3N2Nc2ccccc2)o1 (stereo not given) | 0.145 |

| Compound | composite z-score |
| --- | --- |
| CCCNC(=O)[C@@H]1c2ccccc2C(=O)N(Cc2ccc(OC(F)(F)F)cc2)[C@H]1c1ccc(CO)cc1 | 0.0008 |
| CC(C)C(CO)N1C(=O)[C@@H]2[C@H]3C(=O)OCC=C[C@H]3OC23C=CCN(c2ccc(Cl)cc2)C(=O)[C@@H]13 (stereo not given in full) | -0.677 |
| CC(C)c1ccc(NN2C(C(O)c3ccc(F)cc3)C=CC3C(=O)N(c4ccccc4)C(=O)C32)cc1 (stereo not given) | -0.448 |
| OCCCC1=CC(c2ccc(CN3CCCC3)cc2)N(Cc2cc3c(cc2Br)OCO3)CC1 (stereo not given) | 0.763 |
| COc1cc2c(cc1O)C(c1cccs1)N(Cc1cc3c(cc1Br)OCO3)CC2 (stereo not given) | 0.835 |
| CCCNC(=O)[C@@]1(Sc2ccc(C)cc2)CC(=O)N(C2Cc3ccccc3C2)[C@@H]1c1ccc(CO)cc1I | 0.418 |
| CC(C)=C1C(=O)C(c2ccccc2)=C2CN3C(=O)N(CCc4ccccc4)C(=O)[C@]3(Cc3ccc(C(F)(F)F)cc3)[C@H]21 | -0.0473 |
| COc1cccc(C)c1NC(=O)O[C@H]1[C@H](OC(=O)Nc2ccccc2-c2ccccc2)[C@H](OC(=O)Nc2ccccc2-c2ccccc2)[C@@H](OC)O[C@@H]1CO | 0.561 |
| COCCCNC(=O)[C@@]1(CCC(=O)OC(C)(C)C)N=C(c2ccc(OCCCO)cc2)O[C@H]1c1ccccc1N=[N+]=[N-] | 0.786 |
| COc1cc2c(cc1O)C(c1ccc(CN3CCCC3)cc1)N(Cc1cc3c(cc1Br)OCO3)CC2 (stereo not given) | -0.231 |
| CCCC[C@@H](O)C1=C(COC)C[C@H]2C(=O)N(C)C(=O)[C@H]2[C@H]1CO | 0.32 |
| COC(=O)C(CC#Cc1ccc2c(c1)[C@]1(C(=O)N2)[C@H](c2ccc(O)cc2)N2[C@H](c3ccccc3)[C@H](c3ccccc3)OC(=O)[C@H]2[C@@H]1C(=O)NC[C@H](O)c1ccccc1)C(=O)OC | -0.207 |
| COC(=O)C1=CC(CCCO)=CC(c2ccc(CN3CCCC3)cc2)N(Cc2cccc(OC(F)(F)F)c2)C=C1C(=O)OC (stereo not given) | 0.648 |
| NC(=O)NCC#Cc1ccc2c(c1)[C@]1(C(=O)N2)[C@H](c2ccccc2OCCO)N2[C@H](c3ccccc3)[C@H](c3ccccc3)OC(=O)[C@H]2[C@@H]1C(=O)O | -0.689 |
| COC(=O)[C@@H]1N=C(c2ccc(OCCCO)cc2)O[C@@H]1c1ccccc1 | 1.01 |
| C=CCC(OC(C)=O)[C@@H]1[C@@H](N(Cc2cccc3ccccc23)C(=O)Cc2ccc(OC)cc2)c2cc(OCCCO)ccc2N1C(=O)c1ccc(-c2ccccc2)cc1 (stereo not given in full) | -0.452 |
| CC(C)[Si]1(C(C)C)OCc2cc(-c3ccc(-c4ccc(Cl)c(Cl)c4)o3)nc(-c3ccccc3)c21 | -0.193 |
